The source made the active and inactive calls.

Among the data in PubChem BioAssay are composite z-score and z-score values, retold here.

Assay [1] concerns Plasmodium falciparum Sir2 (PF13_0152, Sir2A). The assay is described as follows: Plasmodium falciparum Sir2A binding compounds – biochemical, small-molecule microarray, 635 nm fluorescence, primary screen (AID 1098).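 Note: score merges spot fluorescence intensity with its signal-to-noise ratio.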 Particulars: fluorescence 635 nm, higher = more signal.
Assay [2] in a line: probe aDKK1 binding to arrayed compounds – biochemical, biotinylated probe, 635/667 nm fluorescence, primary screen (AID 1099).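 Note: score merges 667nm spot fluorescence with signal to noise across triplicate slides; reference of the scale not given here.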 Particulars: small-molecule microarray, higher = more signal.
Assay [3] can be described thus: probe aCHRDL2 binding to arrayed compounds – biochemical, biotinylated probe, 635/667 nm fluorescence, primary screen (AID 1100). Particulars: small-molecule microarray, higher = more signal.
Assay [4] can be described thus: change in splice reporter luminescence, either direction, cell-based, HEK293, spliceosome inhibition project, primary screen (AID 1101).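 Note: HEK293 cells carrying a splicing-competent luciferase reporter gene; test concentration not given here.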 Particulars: HEK293 splicing luciferase reporter, 24 h, higher = more signal, called active from +8 up or from −8 down. Background: In a reporter assay the amount or activity of a reporter protein is the signal.
The target of assay [5] is Fibroblast growth factor 10 (Homo sapiens) (UniProt O15520). The assay is described as follows: compounds binding fibroblast growth factor 10 – biochemical, small-molecule microarray, 635 nm fluorescence, primary screen (AID 1102). The settings on record: FGF10 binding, fluorescence 635 nm, higher = more signal.
Assay [6] concerns glycogen synthase kinase-3 (GSK3A per assay name; protocol says GSK3B). The assay is described as follows: compounds binding glycogen synthase kinase-3 – biochemical, small-molecule microarray, 635 nm fluorescence, GSK3A, primary screen (AID 1103). Note: the record names both GSK3A and GSK3B. Particulars: fluorescence 635 nm, higher = more signal.
Assay [7] deals with Epidermal growth factor receptor (Homo sapiens) (UniProt P00533). As to the kind of experiment: compounds binding epidermal growth factor receptor – biochemical, small-molecule microarray, 635 nm fluorescence, primary screen (AID 1104).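 Note: score merges 667 nm emission intensity with spot signal to noise over triplicate slides.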 The settings on record: EGFR binding, higher = more signal.
Assay [8] addresses Follistatin-related protein 3 (Homo sapiens) (UniProt O95633). As to the kind of experiment: compounds binding follistatin-related protein 3 – biochemical, small-molecule microarray, 635 nm fluorescence, primary screen (AID 1105).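 Note: score merges emission near 667 nm and signal to noise per printed spot across three slides.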 The settings on record: FSTL3 binding, higher = more signal.
For assay [9], the target named is Dickkopf-related protein 1 (Homo sapiens) (UniProt O94907). As to the kind of experiment: small molecules binding DKK1 protein – biochemical, small-molecule microarray, 635 nm fluorescence scan, primary screen (AID 1106).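 Note: score merges emission near 667 nm with signal to noise over three replicate slides.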 Particulars: higher = more signal.
Assay [10] relates to Inhibin beta A chain (activin A). The assay is described as follows: small molecules binding activin A – biochemical, small-molecule microarray, 635 nm fluorescence scan, primary screen (AID 1107).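 Note: mouse activin A protein probed at 4.33 µg/mL on printed slides; score merges bound-protein fluorescence near 667 nm with spot signal-to-noise.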 The settings on record: INHBA, higher = more signal.

Chain of Epidermal growth factor receptor (Homo sapiens) (P00533 whole entry, looked up): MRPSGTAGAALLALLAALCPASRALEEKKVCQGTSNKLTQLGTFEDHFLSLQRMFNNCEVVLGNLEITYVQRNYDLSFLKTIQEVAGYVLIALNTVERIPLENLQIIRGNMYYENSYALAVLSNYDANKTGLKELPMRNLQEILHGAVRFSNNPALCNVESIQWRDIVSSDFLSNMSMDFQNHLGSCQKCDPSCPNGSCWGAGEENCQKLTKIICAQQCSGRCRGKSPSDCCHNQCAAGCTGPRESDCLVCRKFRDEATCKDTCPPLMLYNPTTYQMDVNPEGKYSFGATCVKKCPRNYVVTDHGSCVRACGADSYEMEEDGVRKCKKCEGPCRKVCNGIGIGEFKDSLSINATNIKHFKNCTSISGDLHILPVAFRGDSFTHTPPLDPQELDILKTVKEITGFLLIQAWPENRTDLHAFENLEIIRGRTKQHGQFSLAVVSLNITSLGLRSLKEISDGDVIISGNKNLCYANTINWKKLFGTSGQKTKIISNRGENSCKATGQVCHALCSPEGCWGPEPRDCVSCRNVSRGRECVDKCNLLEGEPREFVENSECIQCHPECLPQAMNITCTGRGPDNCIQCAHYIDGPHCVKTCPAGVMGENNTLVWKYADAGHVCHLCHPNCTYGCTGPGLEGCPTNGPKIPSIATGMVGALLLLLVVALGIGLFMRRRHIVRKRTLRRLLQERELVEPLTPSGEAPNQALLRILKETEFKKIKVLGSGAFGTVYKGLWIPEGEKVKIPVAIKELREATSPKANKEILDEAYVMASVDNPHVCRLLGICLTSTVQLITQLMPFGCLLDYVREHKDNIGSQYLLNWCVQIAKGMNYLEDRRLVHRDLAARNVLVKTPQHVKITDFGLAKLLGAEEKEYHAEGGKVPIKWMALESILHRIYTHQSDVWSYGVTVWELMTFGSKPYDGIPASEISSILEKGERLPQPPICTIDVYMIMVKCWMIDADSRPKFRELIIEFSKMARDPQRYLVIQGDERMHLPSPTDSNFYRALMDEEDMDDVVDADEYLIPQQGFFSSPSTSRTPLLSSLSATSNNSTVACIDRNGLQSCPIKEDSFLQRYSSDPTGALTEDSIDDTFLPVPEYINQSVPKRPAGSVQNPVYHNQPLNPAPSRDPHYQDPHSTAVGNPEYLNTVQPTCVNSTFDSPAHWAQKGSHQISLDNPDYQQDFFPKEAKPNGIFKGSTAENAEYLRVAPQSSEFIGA
Chain of Dickkopf-related protein 1 (Homo sapiens) (O94907 whole entry, looked up): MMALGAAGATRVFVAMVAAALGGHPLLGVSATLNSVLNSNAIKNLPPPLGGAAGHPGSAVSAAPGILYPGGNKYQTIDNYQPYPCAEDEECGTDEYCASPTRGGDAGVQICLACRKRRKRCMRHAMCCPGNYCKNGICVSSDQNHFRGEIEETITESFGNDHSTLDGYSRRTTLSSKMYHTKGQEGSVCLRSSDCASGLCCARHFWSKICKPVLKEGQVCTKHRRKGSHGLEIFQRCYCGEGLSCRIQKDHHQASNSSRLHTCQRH
Chain of Follistatin-related protein 3 (Homo sapiens) (O95633 whole entry, looked up): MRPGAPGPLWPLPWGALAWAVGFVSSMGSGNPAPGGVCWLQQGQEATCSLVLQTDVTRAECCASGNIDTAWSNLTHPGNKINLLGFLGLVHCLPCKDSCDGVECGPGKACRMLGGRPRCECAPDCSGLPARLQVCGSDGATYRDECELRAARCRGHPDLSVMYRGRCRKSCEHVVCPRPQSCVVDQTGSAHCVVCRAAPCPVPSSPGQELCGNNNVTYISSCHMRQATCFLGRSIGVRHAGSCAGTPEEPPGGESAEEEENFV
Chain of Fibroblast growth factor 10 (Homo sapiens) (O15520 whole entry, looked up): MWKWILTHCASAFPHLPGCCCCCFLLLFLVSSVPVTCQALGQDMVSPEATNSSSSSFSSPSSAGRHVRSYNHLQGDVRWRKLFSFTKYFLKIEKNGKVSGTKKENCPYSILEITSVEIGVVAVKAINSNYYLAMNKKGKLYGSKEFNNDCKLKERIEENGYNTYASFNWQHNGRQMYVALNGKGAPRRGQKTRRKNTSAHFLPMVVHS

On to `CCOC(=O)[C@H]1C/C=C/C[C@H](C(=O)OCC)C(=O)O[C@H]2[C@@H](OC)O[C@H](CO)[C@@H](OC(=O)Nc3ccc4c(c3)OCO4)[C@@H]2OC1=O`, for which the composite z-score was 0.353 in assay [1]; 0.0005 in [2]; 0.0193 in [3]; 0.79 in [5]; 0.677 in assay [6]; -0.407 in assay [7]. Further, the composite z-score in [8] was 0.294; in assay [9], -0.009; in [10], 0.456. In addition, the z-score in assay [4] is -1.14 (inactive).

`O=C1C2C=CC(C(O)c3cccs3)N(Nc3ccccc3F)C2C(=O)N1c1ccccc1` (stereo not given): the composite z-score is 0.87 in assay [1]; 0.266 in assay [2]; 0.541 in [3]; 0.092 in assay [5]; 0.308 in assay [6]; 0.0444 in [7]. Moreover, the composite z-score is 0.224 in [8], -0.0382 in [9] and 0.804 in assay [10]. The z-score in assay [4] was -0.743 (inactive).

As to `CC(C)CNC(=O)[C@@]1(c2ccc([N+](=O)[O-])cc2)CC(=O)N(CC23CC4CC(CC(C4)C2)C3)[C@@H]1c1ccc(CO)cc1I`, the composite z-score in assay [1] was 1.13; in assay [2] it was 0.109; in assay [3], 0.0793; in assay [5] it was 1.04; in [6], 1.3; in assay [7], 0.578. Besides, the composite z-score in assay [8] came out at 1.08; in [9], 0.808; in [10], 0.383. In addition, the z-score in [4] was -0.125 (inactive).

As for `C=CCOC(=O)[C@@H]1[C@H]2C(=O)O[C@H](c3ccccc3)[C@H](c3ccccc3)N2[C@H](c2ccc(OCCOC(=O)[C@@H]3C[C@@H]4C(=O)NCC(=O)N4[C@@H]3c3cccc(OCCO)c3)cc2)[C@@]12C(=O)Nc1ccc(I)cc12`, the composite z-score in [1] is 1.05; in assay [2], 0.0651; in [3], -0.162; in assay [5], 1.29; in [6] it was 1.16; in [7], 1.12. In addition, the values for the composite z-score in [8], in [9] and in [10] were 1.1, 0.866 and 0.884, respectively. Besides, the z-score in assay [4] is -0.798 (inactive).

Turning to `C=CC[C@@]1(C(=O)O)N=C(c2ccc(OCCCO)cc2)O[C@@H]1c1ccccc1N=[N+]=[N-]`, the composite z-score in assay [1] was 1.48; in [2] it was 1.08; in [3] it was 1.2; in assay [5], 0.291; in assay [6], 0.658; in assay [7], -0.107. Moreover, the composite z-score in assay [8] was 0.316; in assay [9], -0.227; in assay [10], 1.46. In addition, the z-score in assay [4] is 0.0828 (inactive).

For `CN(C)CCCNC(=O)[C@@]1(Cc2ccccc2I)c2ccccc2C(=O)N(Cc2ccccc2C(F)(F)F)[C@H]1c1ccc(CO)cc1`, the composite z-score in [1] was 0.278; in [2], 0.234; in assay [3], 0.86; in [5], -0.75; in [6] it was 0.391; in assay [7], -1.62. Moreover, the composite z-score in [8] was -1.34; in [9] it was -1.33; in assay [10], 0.094. The z-score in assay [4] was -1.55 (inactive).

Turning to `CCCCCCc1nc(CCCc2cc3c(c(CCCCCC)n2)[Si](C(C)C)(C(C)C)OC3)cc2c1[Si](C(C)C)(C(C)C)OC2`, the composite z-score was -0.432 in assay [1]; -0.33 in assay [2]; -0.138 in assay [3]; -0.408 in assay [5]; -0.242 in [6]; -0.0687 in assay [7]. Further, the figures for the composite z-score in [8], in assay [9] and in assay [10] were -0.176, 0.279 and 1.49, respectively. Also, the z-score in [4] was 0.775 (inactive).

For `COc1ccc([Si](C)(C)[C@@H]2[C@@H](CC(=O)N3CCC[C@H]3CO)O[C@]3(C(=O)N(C)c4c(Br)cc(C)cc43)[C@H]2C)cc1`, the composite z-score in assay [1] amounted to 0.717; in [2], 0.0781; in assay [3] it was 0.0013; in [5] it was 0.801; in [6], 0.889; in [7], 0.35. In addition, the composite z-score was 1.42 in [8], 1.1 in assay [9] and 0.809 in assay [10]. In addition, the z-score in [4] was -0.778 (inactive).

For the compound `COCCOC(=O)N1C(=O)[C@@]2(c3cc(C#CC4=CCCCC4)ccc31)[C@H](C(=O)NC[C@H](O)c1ccccc1)[C@H]1C(=O)O[C@H](c3ccccc3)[C@H](c3ccccc3)N1[C@@H]2c1ccc(O)cc1`, the composite z-score in [1] was determined as 1.14; in assay [2], 0.298; in assay [3] it was 0.124; in assay [5] it was 1.22; in assay [6], 1.3; in [7], 0.663. The composite z-score in assay [8] turned out to be 1.41; in assay [9], 1.06; in assay [10], 1.01. The z-score in [4] was -1.06 (inactive).

Take `COCCCNC(=O)[C@@]1(C)c2ccccc2C(=O)N(Cc2cc(C(F)(F)F)cc(C(F)(F)F)c2)[C@H]1c1ccc(CO)cc1`: the composite z-score was 1.48 in assay [1]; -0.0291 in assay [2]; 0.945 in assay [3]; -0.607 in assay [5]; -0.514 in assay [6]; -1.24 in [7]. Also, the composite z-score in assay [8] is -0.875; in assay [9], -1.62; in assay [10], -0.754. Also, in [4], the z-score was 0.803 (inactive).

Turning to `CC(C)NC(=O)[C@@]1(Cc2ccccc2I)c2ccccc2C(=O)N(Cc2ccccc2)[C@H]1c1ccc(CO)cc1`, the composite z-score stood at 1.45 in [1]; 0.461 in assay [2]; 0.715 in assay [3]; 0.954 in [5]; 1.28 in assay [6]; 0.136 in assay [7]. Also, the composite z-score stood at 1.09 in assay [8], 0.0622 in assay [9] and 0.315 in assay [10]. In addition, in assay [4], the z-score is -0.227 (inactive).

`O=C1O[C@@H](c2ccccc2)[C@@H](c2ccccc2)N2[C@@H](c3ccccc3OCCO)[C@]3(C(=O)Nc4ccc(C#CC5(O)CCCCCC5)cc43)[C@@H](C(=O)Nc3nc4ccccc4s3)[C@H]12`: the composite z-score in assay [1] was 1.04; in assay [2] it was -0.0444; in assay [3], -0.0735; in assay [5], 0.68; in assay [6], 1.25; in [7] it was 0.369. The figures for the composite z-score in assay [8], in assay [9] and in [10] were 0.996, 0.28 and 0.251, respectively. Besides, the z-score in [4] was 0.554 (inactive).

Regarding `COCCOC(=O)N1C(=O)[C@@]2(c3cc(C#Cc4ccc(OC)cc4)ccc31)[C@H](C(=O)N1CCN(c3ncccn3)CC1)[C@H]1C(=O)O[C@H](c3ccccc3)[C@H](c3ccccc3)N1[C@@H]2c1ccc(O)cc1`, the composite z-score was -0.12 in assay [1]; -0.138 in assay [2]; 0.0953 in assay [3]; -0.0132 in [5]; -0.0617 in assay [6]; -0.026 in [7]. The composite z-score in assay [8] is 0.246; in assay [9], 0.37; in [10] it was -0.0611. Further, the z-score in assay [4] is -0.772 (inactive).

For the compound `O=C1OCC=C[C@H]2OC34C=CCN(c5ccc(Cl)cc5)C(=O)[C@H]3N(CCCCCCO)C(=O)[C@@H]4[C@@H]12` (stereo not given in full), the composite z-score in assay [1] is 2.08; in assay [2] it was 0.0526; in [3], 0.731; in [5], -1.17; in assay [6], -0.799; in [7] it was -1.78. Moreover, the composite z-score was -1.58 in assay [8], -1.22 in [9] and -0.087 in assay [10]. The z-score in [4] is -0.313 (inactive).

For the compound `C=CCC(OC(C)=O)[C@@H]1[C@@H](N(Cc2ccc(-c3cccc(C(F)(F)F)c3)o2)C(=O)c2ccc(C)cc2)c2cc(OCCCO)ccc2N1C(=O)c1ccc(-c2ccccc2)cc1` (stereo not given in full), the composite z-score in assay [1] was 0.44; in [2], -0.0544; in assay [3], 0.0823; in [5], 0.0825; in assay [6], -1; in [7], -0.0697. For the same compound, the values for the composite z-score in assay [8], in assay [9] and in [10] were 0.473, -0.0581 and 1.23, respectively. Also, the z-score in [4] is -0.714 (inactive).

Take `CCOC(=O)C[C@H]1[C@H](OC(=O)Cc2ccc3c(c2)OCO3)[C@@H](NC(=O)c2ccc(-c3ccccc3)cc2)c2cc(OCCCO)ccc2N1C(=O)c1ccccc1`: the composite z-score is 0.377 in assay [1]; -0.0183 in [2]; -0.228 in [3]; 0.602 in assay [5]; 0.367 in assay [6]; 0.457 in [7]. Moreover, the figures for the composite z-score in assay [8], in assay [9] and in [10] were 0.612, 0.247 and 0.235, respectively. Besides, the z-score in [4] was -0.586 (inactive).
